From PubChem BioAssay (NCATS) come the findings set out here.

Records with an inconclusive call do not appear. Activity calls are given as the source filed them. Unless noted, the call rests on the fitted dose curve; in most records, active means well fitted curve in the direction sought with a large enough effect; inconclusive means small, poorly fitted or top-dose-only effect, or another doubt; inactive means no such curve, though single readings can be large; an effect the other way counts as inactive or inconclusive. Bounds are passed on as bounds.

Experiment [1] deals with Lysosomal acid glucosylceramidase (Homo sapiens) (UniProt P04062). Put plainly: Glucocerebrosidase-p2 (AID 348; in the data active means potency below about 10 µM; further: potency means the concentration at half of the fitted maximal effect). To be noted: purified GBA, blue fluorogenic substrate, 40 min. A digest of the protocol:
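Compounds titrated from 0.6 nM upwards against 0.2 nM enzyme in pH 5.9 citric acid/KH2PO4, taurocholate, tween-20; blue fluorogenic substrate 80 uM, 40 min room temperature, stopped and read Ex 365/Em 440 for AC50.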

Experiment [2] is described as follows: AP1 Signaling Pathway (AID 357; active means well fitted curve in either direction with a large enough effect, not every such curve was filed as active; further: on the % scale 0 is the no-effect control and ±100 the full control effect). The settings on record: ME-180 AP-1-bla reporter, EGF-induced, beta-lactamase ratio, 5 h; at 7.69 µM (top of the series) unless noted. A digest of the protocol: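 AP-1-bla ME-180 cells with beta-lactamase reporter under AP-1 response element, stimulated with EC50 EGF; compounds titrated, 5 hours at 37 degrees Celsius. CCF4 read at 460/530 nm ratio; positive and negative modulators judged by AC50.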

Experiment [3] has as its target Cytochrome P450 1A2 (Homo sapiens) (UniProt P05177). Put plainly: p450-cyp1a2 (AID 410; calls by dose curve; further: potency means the concentration at half of the fitted maximal effect). Put shortly:
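Luminescent readout of luciferin formed from Luciferin-ME by human CYP1A2; data normalized against complete inhibition by 57 uM furafylline. Enzyme 20nM, substrate 100uM at Km, 100mM KPO4 buffer, 60 min reaction at room temperature.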

The nature of experiment [4]: NFAT Signaling Pathway (AID 444; active means well fitted curve in either direction with a large enough effect, not every such curve was filed as active;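 further: carbachol stimulus at about its EC50 of 1 µM final; on the % scale 0 is the no-effect control and ±100 the full control effect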). The settings on record: Jurkat NFAT-bla M1, carbachol, beta-lactamase ratio, 5 h. A digest of the protocol: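 Read-out: CCF4 FRET ratio (460 nm/530 nm) after 1 h RT dye loading, used for %activity and AC50 from titration series. Cells: Jurkat NFAT-β-lactamase/M1 line, treated with compound plus 1 uM carbachol for 5 h, 37 °C.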
Experiment [5] can be described thus: Stat Signaling Pathway (AID 446; active means well fitted curve in either direction with a large enough effect, not every such curve was filed as active;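 further: ME-180 cervical cancer cells given 40 pM IL-6 alongside compound; SIE-controlled beta-lactamase reporter measured as 460/530 nm FRET emission ratio; on the % scale 0 is the no-effect control and ±100 the full control effect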). The settings on record: ME-180 SIE beta-lactamase reporter, IL-6 stimulated, 5 h; at 7.69 µM (top of the series) unless noted. A digest of the protocol: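 ME-180 cells carrying a SIE-driven beta-lactamase reporter are stimulated with 40 pM IL-6 for 5 h at 37C in the presence of compound. The 460/530 nm FRET substrate ratio is read after 2.5 h at RT. Data are normalised to 300 pM IL-6 and to 125 nM JAK inhibitor controls.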

In experiment [6] the target is Glucocorticoid receptor (Homo sapiens) (UniProt P04150). The experiment is described as follows: GR-GFP Redistribution (AID 450;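 active means compounds whose dose series gives a full or clear partial fitted curve of increased nuclear translocation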; further: potency means the concentration at half of the fitted maximal effect). The settings on record: U2OS GR-GFP nuclear translocation, laser cytometry, 2 h.
Sequence of Glucocorticoid receptor (Homo sapiens) (P04150 whole entry, looked up, the tested form may be a part): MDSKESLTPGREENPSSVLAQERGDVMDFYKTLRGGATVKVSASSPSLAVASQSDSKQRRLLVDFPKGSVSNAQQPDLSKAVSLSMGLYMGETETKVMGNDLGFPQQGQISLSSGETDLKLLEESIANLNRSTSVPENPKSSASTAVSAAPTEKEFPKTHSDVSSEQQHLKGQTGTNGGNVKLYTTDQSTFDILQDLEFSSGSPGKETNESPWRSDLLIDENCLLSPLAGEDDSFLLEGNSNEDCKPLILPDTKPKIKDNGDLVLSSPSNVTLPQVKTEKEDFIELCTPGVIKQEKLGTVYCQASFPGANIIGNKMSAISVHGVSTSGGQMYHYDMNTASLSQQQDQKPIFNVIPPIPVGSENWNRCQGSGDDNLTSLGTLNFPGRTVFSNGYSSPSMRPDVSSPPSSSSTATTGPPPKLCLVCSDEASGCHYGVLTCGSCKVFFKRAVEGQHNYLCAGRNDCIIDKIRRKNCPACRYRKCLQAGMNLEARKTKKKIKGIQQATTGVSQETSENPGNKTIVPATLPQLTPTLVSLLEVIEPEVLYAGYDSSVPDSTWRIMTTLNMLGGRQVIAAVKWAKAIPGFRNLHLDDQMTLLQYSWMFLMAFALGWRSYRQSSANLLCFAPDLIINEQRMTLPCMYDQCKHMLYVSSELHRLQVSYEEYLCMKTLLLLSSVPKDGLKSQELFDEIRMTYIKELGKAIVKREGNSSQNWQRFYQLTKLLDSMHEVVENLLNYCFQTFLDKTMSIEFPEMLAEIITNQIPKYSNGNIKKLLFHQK
Experiment [7] shares this target. Put plainly: GR-EFC Redistribution (AID 451; calls by dose curve; further: potency means the concentration at half of the fitted maximal effect). To be noted: CHO-K1 GR-EFC translocation, beta-gal luminescence, 2 h. A digest of the protocol: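 Translocation of GR-ED fusion to nuclear EA restores b-gal, read by luminescence after 1 h room-temperature detection. Engineered CHO-K1 biosensor cells, 1,000/well, exposed 2 h at 37 C to titrations up to 46 uM final.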

Experiment [8] concerns the target Mitogen-activated protein kinase 10 (Mus musculus) (UniProt Q61831). Put plainly: JNK3 AlphaScreen Assay (AID 530; active means well fitted curve in either direction with a large enough effect, not every such curve was filed as active;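 further: kinase came from lysate of stimulated human HepG2 cells; signal reports phosphorylation of biotinylated GST-cJun 1-79 at Ser73 with 10 µM ATP; on the % scale 0 is the no-effect control and ±100 the full control effect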). A digest of the protocol:
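Compound titrations were preincubated 15 minutes at room temperature with substrate, antibody and pre-activated JNK3-containing HepG2 lysate. Reactions were started with 10 uM ATP and stopped with EDTA-containing bead buffer for AlphaScreen detection.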

The nature of experiment [9]: qHTS Assay for Lipid Storage Modulators (AID 1519; calls by dose curve). To be noted: Drosophila S3 cells, BODIPY lipid droplet/cell ratio, laser cytometry, cells loaded with oleic acid. Put shortly: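 Cells seeded at 5,000 per well were treated with compounds over a concentration series and loaded with oleic acid (400 uM, as added). Lipid droplet fluorescence (488 nm excitation, 500-530 nm channel) was read by laser-scanning cytometry and normalized to 20 uM Triacsin C.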
In general terms: In qHTS, concentration-response curves come from the screen itself.

Experiment [10] has as its target Dual specificity protein kinase CLK4 (Homo sapiens) (UniProt Q9HAZ1). The experiment is described as follows: qHTS Assay for Inhibitors of CDC-like Kinase 4 (Kinase-Glo Assay) (AID 1770). Further: on the % scale 0 is the no-effect control and ±100 the full control effect; nearly all actives have a fitted effect of over 65% in size. A digest of the protocol:
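Luminescent ATP-depletion read-out (Kinase-Glo) after 4.5 h room-temperature reaction of Clk4 (25 nM final) with RS peptide (100 uM) and ATP (1 uM), pH 7.5 Tris buffer with MgCl2 and DTT.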

For experiment [11] the target is unchanged. The experiment is described as follows: qHTS Assay for Inhibitors of CDC-like Kinase 4 (ADP-Glo Assay) (AID 1771). Further: on the % scale 0 is the no-effect control and ±100 the full control effect; nearly all actives have a fitted effect of over 70% in size. Put shortly: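 Luminescence from ADP-Glo reports ADP produced by 25 nM Clk4 acting on 100 uM RS repeat peptide with 1 uM ATP over 1 hr at room temperature; residual ATP is depleted before ADP is converted to ATP for detection.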
For experiment [12] the target is unchanged. Put plainly: qHTS Assay for Inhibitors of CDC-like Kinase 4 (ADP-FP Assay) (AID 1795).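 Further: recombinant human CLK4 phosphorylating RS repeat peptide at 1 µM ATP; on the % scale 0 is the no-effect control and ±100 the full control effect; nearly all actives have a fitted effect of over 60% in size.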 Put shortly: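 Kinase activity was measured as ADP production using Transcreener orange tracer (4 nM) and ADP antibody (1 ug/mL) fluorescence polarization, with ADP calculated from a calibration curve. The 1 h reaction contained 6.25 nM Clk4, 1 uM ATP and 100 uM RS peptide at pH 7.5 with Mg2+.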

The target in experiment [13] is Ubiquitin carboxyl-terminal hydrolase 1 (Homo sapiens) (UniProt O94782). Put plainly: Inhibitors of USP1/UAF1: Pilot qHTS (AID 504865).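 Further: rhodamine fluorescence freed from ubiquitin-rhodamine substrate followed over time; top concentration of the series differs between compounds; on the % scale 0 is the no-effect control and ±100 the full control effect; nearly all actives have a fitted effect of over 35% in size.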 Put shortly: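 Deubiquitinase activity followed as kinetic rhodamine fluorescence release from 150 nM Ub-Rho. 1 nM USP1/UAF1 with compound, after 15 min room-temperature preincubation, in HEPES pH 7.8 buffer containing TCEP, EDTA, BSA and Tween-20.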
Sequence of Ubiquitin carboxyl-terminal hydrolase 1 (Homo sapiens) (O94782 whole entry, looked up): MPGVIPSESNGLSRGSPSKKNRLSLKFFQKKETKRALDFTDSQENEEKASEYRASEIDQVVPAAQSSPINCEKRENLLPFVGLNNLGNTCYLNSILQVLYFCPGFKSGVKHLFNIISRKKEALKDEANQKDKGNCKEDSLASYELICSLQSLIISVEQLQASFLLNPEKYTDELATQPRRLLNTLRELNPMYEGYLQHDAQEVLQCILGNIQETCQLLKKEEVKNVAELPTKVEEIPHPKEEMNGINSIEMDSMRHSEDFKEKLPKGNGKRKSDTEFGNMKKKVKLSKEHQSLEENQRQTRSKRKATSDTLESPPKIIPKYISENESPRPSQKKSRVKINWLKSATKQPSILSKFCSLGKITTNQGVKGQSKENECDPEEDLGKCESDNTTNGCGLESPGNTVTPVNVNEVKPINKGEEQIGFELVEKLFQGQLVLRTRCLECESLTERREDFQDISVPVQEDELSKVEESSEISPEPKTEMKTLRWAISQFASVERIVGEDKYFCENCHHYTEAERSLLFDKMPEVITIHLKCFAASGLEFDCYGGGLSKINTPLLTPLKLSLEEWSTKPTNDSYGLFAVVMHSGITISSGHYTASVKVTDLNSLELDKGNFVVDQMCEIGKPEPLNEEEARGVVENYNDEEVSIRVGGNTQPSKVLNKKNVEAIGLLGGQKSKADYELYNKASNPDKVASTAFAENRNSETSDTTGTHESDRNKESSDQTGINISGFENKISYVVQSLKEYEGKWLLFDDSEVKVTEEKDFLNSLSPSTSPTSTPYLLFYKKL

A short description of experiment [14]: Primary qHTS for small molecule stabilizers of the endoplasmic reticulum resident proteome: Secreted ER Calcium Modulated Protein (SERCaMP) assay (AID 1508630). Further: on the % scale 0 is the no-effect control and ±100 the full control effect. Put shortly:
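GLuc-SERCaMP-expressing SH-SY5Y cells, pretreated 16 h with compound, are challenged with thapsigargin to empty ER calcium stores; after 4 h, coelenterazine is added directly to the medium and luminescence is imaged.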

Experiment [15] addresses 3',5'-cyclic-AMP phosphodiesterase 4B (Homo sapiens) (UniProt Q07343). Put plainly: qHTS Assay for Inhibitors of PDE-IV (AID 607; active means well fitted activation curve with a large enough effect in the main read-out, with a control signal flat, not every such curve was filed as active; further: % of control where 0% means no effect). Put shortly: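 HEK293 ACTOne cells with CNG channel (1000/well), endogenous PDE4; membrane potential dye, compounds up to 22.9 uM final. Fluorescence Ex 535/Em 590; RO 20-1724 (100 uM final) as reference.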
For experiment [16], the target named is Rap guanine nucleotide exchange factor 3 (Homo sapiens) (UniProt O95398). The experiment is described as follows: Confirmatory qHTS for agonist of cAMP-regulated guanine nucleotide exchange factor 3 (EPAC1) (AID 1645881).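 Further: EPAC1 catalysed release of BODIPY-GDP from Rap1B seen as fluorescence loss; 100% = effect of cAMP agonist control; nearly all actives have a fitted effect of over 75% in size.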
The target of experiment [17] is Rap guanine nucleotide exchange factor 4 (Homo sapiens) (UniProt Q8WZA2). Put plainly: Confirmatory qHTS for agonist of cAMP-regulated guanine nucleotide exchange factor 4 (EPAC2) (AID 1645884).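 Further: nucleotide exchange releases bodipy-GDP from Rap1 and this lowers its fluorescence; on the % scale 0 is the no-effect control and ±100 the full control effect; nearly all actives have a fitted effect of over 65% in size.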
Sequence of Rap guanine nucleotide exchange factor 4 (Homo sapiens) (Q8WZA2 whole entry, looked up): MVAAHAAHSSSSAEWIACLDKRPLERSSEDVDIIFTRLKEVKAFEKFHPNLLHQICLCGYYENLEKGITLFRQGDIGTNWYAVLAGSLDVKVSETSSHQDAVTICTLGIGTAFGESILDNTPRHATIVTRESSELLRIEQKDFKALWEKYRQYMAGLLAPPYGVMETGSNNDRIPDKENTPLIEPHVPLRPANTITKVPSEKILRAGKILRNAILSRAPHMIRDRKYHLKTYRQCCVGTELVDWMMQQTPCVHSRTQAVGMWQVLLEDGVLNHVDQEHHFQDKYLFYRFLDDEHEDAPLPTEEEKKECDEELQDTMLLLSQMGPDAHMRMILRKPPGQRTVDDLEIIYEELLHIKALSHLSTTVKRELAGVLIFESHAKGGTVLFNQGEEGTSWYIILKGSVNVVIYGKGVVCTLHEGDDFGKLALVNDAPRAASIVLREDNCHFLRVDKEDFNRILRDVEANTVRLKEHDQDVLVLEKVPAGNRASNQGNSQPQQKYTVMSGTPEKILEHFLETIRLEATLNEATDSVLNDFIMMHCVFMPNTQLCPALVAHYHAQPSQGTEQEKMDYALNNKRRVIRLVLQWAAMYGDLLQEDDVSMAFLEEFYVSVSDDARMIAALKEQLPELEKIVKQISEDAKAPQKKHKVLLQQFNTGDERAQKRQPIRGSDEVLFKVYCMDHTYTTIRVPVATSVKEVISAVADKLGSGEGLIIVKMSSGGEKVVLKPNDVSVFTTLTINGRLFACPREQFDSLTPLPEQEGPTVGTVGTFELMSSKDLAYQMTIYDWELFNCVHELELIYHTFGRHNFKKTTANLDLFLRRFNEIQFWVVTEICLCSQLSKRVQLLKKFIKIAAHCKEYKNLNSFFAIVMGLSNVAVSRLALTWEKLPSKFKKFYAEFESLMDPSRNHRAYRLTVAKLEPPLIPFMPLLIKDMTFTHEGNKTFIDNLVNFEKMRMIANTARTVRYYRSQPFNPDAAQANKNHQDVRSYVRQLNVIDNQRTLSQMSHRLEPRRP
The target is the same in experiment [18]. Put plainly: Confirmatory qHTS for antagonist of cAMP-regulated guanine nucleotide exchange factor 4 (EPAC2) (AID 1645885). Further: nearly all actives have a fitted effect of over 25% in size. Further: potency means the concentration at half of the fitted maximal effect.
Experiment [19] concerns the target Cytochrome P450 3A4 (Homo sapiens) (UniProt P08684). The experiment is described as follows: qHTS Assay for Inhibitors and Substrates of Cytochrome P450 3A4 (AID 884). Further: potency means the concentration at half of the fitted maximal effect; nearly all actives have a fitted effect of over 50% in size. Put shortly:
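20 nM human CYP3A4 with 25 uM Luciferin-PPXE (at KM) in 200 mM KPO4, preincubated 10 min with compound; NADPH regeneration started a 60 min RT reaction. Luciferin detected by luminescence, normalized to 57 uM ketoconazole as full inhibition.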

For experiment [20] the target is unchanged. The experiment is described as follows: qHTS Assay for Activators of Cytochrome P450 3A4 (AID 885). Further: nearly all actives have a fitted effect of over 65% in size. A digest of the protocol: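 Human CYP3A4 (20 nM) with Luciferin-PPXE at 25 uM (its KM) in 200 mM KPO4; 10 min compound preincubation, then NADPH regeneration and 60 min reaction at RT. Luciferin read by luminescence; normalized to 57 uM ketoconazole full inhibition.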

Where [21] appears, read: at 7.69 µM (top of the series) unless noted.
Where [22] appears, read: measured here: cell count channel max response.
[23] abbreviates: measured here: lipid channel max response.

Sequence of Lysosomal acid glucosylceramidase (Homo sapiens) (P04062 whole entry, looked up): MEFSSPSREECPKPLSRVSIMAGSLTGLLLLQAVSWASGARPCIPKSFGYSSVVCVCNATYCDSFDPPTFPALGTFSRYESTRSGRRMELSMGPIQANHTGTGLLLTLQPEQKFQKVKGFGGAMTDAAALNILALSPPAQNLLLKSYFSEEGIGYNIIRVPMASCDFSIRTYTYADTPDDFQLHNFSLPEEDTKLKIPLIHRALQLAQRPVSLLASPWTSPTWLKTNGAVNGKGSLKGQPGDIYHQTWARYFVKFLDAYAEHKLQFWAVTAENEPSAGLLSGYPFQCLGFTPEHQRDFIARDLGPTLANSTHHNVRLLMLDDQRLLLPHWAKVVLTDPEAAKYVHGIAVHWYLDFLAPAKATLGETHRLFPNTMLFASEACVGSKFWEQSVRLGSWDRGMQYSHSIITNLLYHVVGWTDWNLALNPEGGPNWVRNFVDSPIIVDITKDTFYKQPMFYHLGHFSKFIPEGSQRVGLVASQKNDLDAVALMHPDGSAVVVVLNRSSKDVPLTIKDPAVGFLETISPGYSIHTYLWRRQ
Sequence of Cytochrome P450 1A2 (Homo sapiens) (P05177 whole entry, looked up): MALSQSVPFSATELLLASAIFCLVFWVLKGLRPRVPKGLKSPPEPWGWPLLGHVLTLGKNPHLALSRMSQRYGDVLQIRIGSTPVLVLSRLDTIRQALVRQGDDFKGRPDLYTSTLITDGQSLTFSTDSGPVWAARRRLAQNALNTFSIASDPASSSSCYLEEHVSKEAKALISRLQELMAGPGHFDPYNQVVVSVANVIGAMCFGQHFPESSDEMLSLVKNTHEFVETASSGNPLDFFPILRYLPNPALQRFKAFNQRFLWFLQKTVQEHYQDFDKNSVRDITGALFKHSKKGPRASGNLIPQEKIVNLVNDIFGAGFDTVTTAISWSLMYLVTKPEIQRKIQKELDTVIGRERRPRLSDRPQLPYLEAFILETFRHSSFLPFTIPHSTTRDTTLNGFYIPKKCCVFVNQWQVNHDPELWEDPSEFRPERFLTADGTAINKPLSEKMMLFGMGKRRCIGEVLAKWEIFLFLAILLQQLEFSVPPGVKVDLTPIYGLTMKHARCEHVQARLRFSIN
Sequence of Dual specificity protein kinase CLK4 (Homo sapiens) (Q9HAZ1 whole entry, looked up): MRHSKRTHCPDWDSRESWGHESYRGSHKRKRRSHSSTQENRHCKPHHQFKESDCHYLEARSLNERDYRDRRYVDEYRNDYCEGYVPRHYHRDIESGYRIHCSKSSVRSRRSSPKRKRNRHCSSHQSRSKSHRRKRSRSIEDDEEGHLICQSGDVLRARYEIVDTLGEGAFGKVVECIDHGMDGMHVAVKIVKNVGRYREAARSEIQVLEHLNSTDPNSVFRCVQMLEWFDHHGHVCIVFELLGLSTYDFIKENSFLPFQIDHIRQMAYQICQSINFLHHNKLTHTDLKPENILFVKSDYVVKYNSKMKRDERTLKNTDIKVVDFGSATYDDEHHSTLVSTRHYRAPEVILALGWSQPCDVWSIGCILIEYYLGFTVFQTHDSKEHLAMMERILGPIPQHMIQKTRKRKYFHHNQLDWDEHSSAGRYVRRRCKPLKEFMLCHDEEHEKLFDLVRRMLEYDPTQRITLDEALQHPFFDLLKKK
Sequence of 3',5'-cyclic-AMP phosphodiesterase 4B (Homo sapiens) (Q07343 whole entry, looked up): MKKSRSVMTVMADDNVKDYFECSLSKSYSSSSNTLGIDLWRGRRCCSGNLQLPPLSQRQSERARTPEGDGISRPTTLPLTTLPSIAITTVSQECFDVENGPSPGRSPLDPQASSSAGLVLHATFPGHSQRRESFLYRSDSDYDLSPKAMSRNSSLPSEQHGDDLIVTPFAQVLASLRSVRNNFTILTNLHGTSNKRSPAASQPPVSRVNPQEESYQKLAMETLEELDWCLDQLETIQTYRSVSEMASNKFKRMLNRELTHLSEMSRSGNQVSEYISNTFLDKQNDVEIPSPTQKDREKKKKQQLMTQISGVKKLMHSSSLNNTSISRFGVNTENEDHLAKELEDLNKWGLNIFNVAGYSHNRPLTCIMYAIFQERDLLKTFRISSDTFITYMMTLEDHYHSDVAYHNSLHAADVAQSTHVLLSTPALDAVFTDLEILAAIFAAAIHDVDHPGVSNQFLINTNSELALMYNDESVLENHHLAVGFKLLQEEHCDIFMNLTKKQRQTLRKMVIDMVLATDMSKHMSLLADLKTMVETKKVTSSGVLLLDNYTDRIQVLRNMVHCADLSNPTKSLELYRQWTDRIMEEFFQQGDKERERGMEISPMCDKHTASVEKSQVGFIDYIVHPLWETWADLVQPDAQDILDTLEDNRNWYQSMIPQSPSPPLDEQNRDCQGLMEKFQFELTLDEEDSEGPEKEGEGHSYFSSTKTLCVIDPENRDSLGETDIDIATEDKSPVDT

As for `COc1ncc2nc(-c3ccccc3)c(=O)n(-c3ccccc3)c2n1`, the Potency in experiment [1] is > 11.4 µM (inactive); in experiment [3], 2 µM (active); in [6], > 9.22 µM (inactive); in [7] it was > 46 µM (inactive). Besides, the figures for the activity change, negative = inhibition in [2], in [4] (setting [21]) and in [9] (at 57.5 µM (top of the series)) were -21.5% (inactive), 3.29% (inactive) and 3.9% (inactive), respectively. In addition, the activity, negative = inhibition in experiment [5] is -8.81% (inactive). In addition, the compound was classed as inactive in experiment [8]. For the same compound, the values for the max response in [9] (setting [22]) and in experiment [9] (setting [23]) were 10.3% and 11.5%, respectively. Moreover, the Potency entry in experiment [10], in experiment [11], in experiment [12], in [13] and in experiment [14] was “inactive” in each case.

In the case of `Oc1ccc(/C=C\c2cc(O)cc(O)c2)cc1`, the activity change, negative = inhibition in experiment [2] was -2.07% [at 17.2 µM] (inactive); in experiment [4] (at 17.2 µM (top of the series)), -19.4% (inactive); in experiment [4] (at 38 µM (top of the series)), -5.74% (inactive); in [9] (at 25.7 µM (top of the series)) it was 2.61% (inactive). In [5], the activity, negative = inhibition was -21.4% [at 17.2 µM] (inactive). In addition, the result in experiment [8], in experiment [16] and in experiment [17] was inactive. The Potency result in [15], in experiment [13] and in experiment [14] was “inactive” throughout. In addition, the max response was -19.7% in experiment [9] (setting [22]) and -17.5% in [9] (setting [23]). Besides, in experiment [18], the Potency was 44.1 µM (active).

In the case of `COCCn1c(=O)c(-c2ccc(F)cc2)nc2cnc(N3CCOCC3)nc21`, the Potency in experiment [1] is > 11.4 µM (inactive); in [3] it was 5.01 µM (active); in experiment [6], > 9.22 µM (inactive); in experiment [7], > 46 µM (inactive). For the same compound, the activity change, negative = inhibition in experiment [2] was -9.35% (inactive); in experiment [4] (setting [21]), 16.8% (inactive); in [9] (at 57.5 µM (top of the series)), 1.75% (inactive). Also, the activity, negative = inhibition in [5] was -13.8% (inactive). Also, the call in experiment [8] was inactive. Also, the Potency entry in [15], in [10], in experiment [11], in [12], in experiment [13] and in experiment [14] was “inactive” each time. Moreover, the max response in [9] (setting [22]) is 15.7%; in [9] (setting [23]) it was 16.8%.

`COCCn1c(=O)c(-c2cccs2)nc2cnc(N(C)C)nc21`: the Potency in experiment [1] is > 11.4 µM (inactive); in experiment [3], 2 µM (active); in [6] it was > 9.22 µM (inactive); in [7] it was > 46 µM (inactive); in experiment [19] it was 7.94 µM (active). Moreover, the activity change, negative = inhibition in experiment [2] was -5.67% (inactive); in experiment [4] (setting [21]) it was 10.2% (inactive); in experiment [9] (at 57.5 µM (top of the series)), 3.99% (inactive). Moreover, the activity, negative = inhibition in [5] was -4.44% (inactive). In experiment [8], the compound was called inactive. For the same compound, the Potency entry in experiment [15], in [20], in experiment [10], in experiment [11], in [12] and in [14] was “inactive” each time. Besides, in experiment [18], the Potency result is “inactive”. For the same compound, the max response in experiment [9] (setting [22]) came to 26.2%; in experiment [9] (setting [23]) it was 28.7%.

On to `Cc1nc2cnc(N3CCN(C)CC3)nc2n(CCC#N)c1=O`, for which the Potency in [1] was > 11.4 µM (inactive); in experiment [3], 12.6 µM (active); in [6], > 9.22 µM (inactive); in [7] it was > 46 µM (inactive). Also, the activity change, negative = inhibition in [2] is 9.68% (inactive); in experiment [4] (setting [21]) it was -13.7% (inactive); in experiment [9] (at 57.5 µM (top of the series)) it was 4.33% (inactive). Moreover, the activity, negative = inhibition in experiment [5] is -9.15% (inactive). The compound was classed as inactive in experiment [8]. Also, the Potency entry in experiment [15], in experiment [10], in experiment [11], in experiment [12], in experiment [13] and in experiment [14] was “inactive” throughout. In addition, the max response in experiment [9] (setting [22]) stood at 7.54%; in experiment [9] (setting [23]), 9.36%.
